Data taken from ChEMBL document CHEMBL3433997, “St. Jude Leishmania screening dataset” (2016).

Assays:
Assay type in all cases: functional
[1] = target: Solute carrier family 2, facilitated glucose transporter member 1 (Homo sapiens) (UniProt P11166); assay: ST_JUDE_LEISH: Cytotoxicity at 2uM final concentration against transgenic Leishmania Mexicana promastigotes LmGLUT1 that are glucose transport deficient and complemented with the human glucose transporter GLUT1. Activity is measured by DNA content using SYBR green in vitro
Solute carrier family 2, facilitated glucose transporter member 1 (Homo sapiens), sequence (P11166 whole entry): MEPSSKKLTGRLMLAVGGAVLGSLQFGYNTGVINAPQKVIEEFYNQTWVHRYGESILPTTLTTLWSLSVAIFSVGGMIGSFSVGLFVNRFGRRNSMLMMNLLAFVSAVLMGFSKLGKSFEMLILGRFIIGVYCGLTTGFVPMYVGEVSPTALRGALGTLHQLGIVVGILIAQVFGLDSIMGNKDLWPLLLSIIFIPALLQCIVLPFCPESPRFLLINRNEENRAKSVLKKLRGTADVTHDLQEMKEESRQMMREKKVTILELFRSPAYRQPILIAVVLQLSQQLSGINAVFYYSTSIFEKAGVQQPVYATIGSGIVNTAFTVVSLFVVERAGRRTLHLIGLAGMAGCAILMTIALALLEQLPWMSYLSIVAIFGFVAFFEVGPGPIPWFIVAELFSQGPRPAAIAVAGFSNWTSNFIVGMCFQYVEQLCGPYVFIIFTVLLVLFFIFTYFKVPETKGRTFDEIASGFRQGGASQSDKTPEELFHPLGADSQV

[2] = target: Hexose transporter 1 (Plasmodium falciparum) (UniProt O97467); assay: ST_JUDE_LEISH: Cytotoxicity at 2uM final concentration against transgenic Leishmania Mexicana promastigotes LmPfHT that are glucose transport deficient and complemented with the Plasmodium falciparum hexose transporter. Activity is measured by DNA content using SYBR green in vitro
[3] = target: Glucose transporter (Leishmania mexicana) (UniProt O61059); assay: ST_JUDE_LEISH: Cytotoxicity at 2uM final concentration against transgenic Leishmania Mexicana promastigotes LmGT2 that are glucose transport deficient and complemented with the L. Mexicana glucose transporter 2. Activity is measured by DNA content using SYBR green in vitro

Structure (SMILES)	inhibition [1] [%]	inhibition [2] [%]	inhibition [3] [%]
COc1c(C2CCN(CCCCNC(=O)c3ccc(NC(=O)c4ccc(C#N)cc4)cc3)CC2)ccc2c1CCCC2	1.73	0.65	0.9
COc1ccc(C=CC(=O)Nc2ccc(N3CCCC3)cc2)cc1	1.15	-1.95	-1
O=C(NCCCN1CCCCC1)c1ccc(Nc2nccc(Nc3ccc(Oc4ccccc4)cc3)n2)cc1	10.4	8.47	7.37
COc1cc(NC(=O)N2CCc3cc(OC)c(OCCN4CCCCC4)cc32)cc(C(F)(F)F)c1	12.9	12.7	9.77
Cc1nc(C)c(-c2ccc(C(=O)c3ccc(Cl)cc3)cc2)c(O)c1Br	1.02	1.24	0.57
CN1CCCc2cc(NC(=O)C=Cc3ccc(-c4ccc(F)cc4F)o3)ccc2C1	6.23	5.24	8.04
CCC[C@@H]1CCN[C@H]([C@H](O)c2ccnc3ccc(OC)cc23)C1	4.68	3.5	4.53
N#Cc1ccc(CNCCCCCCNCc2ccc(C#N)c3ccccc23)c2ccccc12	2.15	1.12	2.53
CN1CCN(CCCN(Cc2csc(-c3ccc(CNCc4ccccc4)cc3)n2)C(=O)Nc2cc(Cl)cc(Cl)c2)CC1	9.09	6.74	7.7
COc1ccc2[nH]cc(C3CCN(CCCCCNC(=O)c4ccc(-c5ccccc5)cc4)CC3)c2c1	4.24	3.36	2.9
C=C(C)Cn1cc(C2CCN(CCCCNC(=O)c3sc(-c4ccc(Cl)cc4Cl)nc3CO)CC2)c2ccccc21	-1.31	-1.73	0.05
O=C(NC1CC1)c1ccc(N2CCCCN2CCc2ccccc2)c(C(F)(F)F)c1	10.5	19.8	5.87
CCc1ccc(NC(=O)c2ccc(CN3CCCN(Cc4cccc(Cl)c4)CC3)cc2)cc1	1.47	2.69	2.29
CCC[C@@H]([C@@H](CC1CCCCC1)C(=O)N[C@@H](CCCCNS(C)(=O)=O)C(=O)Nc1nccs1)N(O)C=O	1.61	3.98	-0.28
Cc1ccc(NC(=O)c2ccc3ncccc3c2)cc1OC1CCN(Cc2ccc(F)cc2)CC1	6.67	3.46	5.46
O=C(Nc1ccc2ccccc2c1)N1CCC(NCc2cccc([N+](=O)[O-])c2)CC1	2.09	1.61	0.78
